Compound activity as filed in PubChem.
HSF1 inh – HSF1 inhibition. activity change, negative = inhibition, % at 7.5 µM (by protocol). NIH3T3-HGL HSE-luciferase, MG132-induced, luminescence 8 h; hits give low values. AID 2098. 300,000 tested, 0.77% active;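 active = more than half of replicate wells show activity change below -50%, luminescence cut by over half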;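 also: luciferase reports HSF-1 transcriptional activity via heat shock element; 0% = median of DMSO wells and -100% = zero luminescence signal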
TLR9-MyD88 inh – inhibitors of human TLR9-MyD88 binding; Q9NR96+Q99836; CHO BLA complementation TLR9-MyD88, CCF4 FRET ratio; inhibition, % at 4.98 µM; 340,000 tested, 0.21% active;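 active = inhibition above the mean over all tested compounds plus 3 SD, cut at about 21% in these data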;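 also: 0% = DMSO only wells and 100% = clavulanate BLA inhibitor control wells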
Target sequence (Q99836 whole entry, looked up): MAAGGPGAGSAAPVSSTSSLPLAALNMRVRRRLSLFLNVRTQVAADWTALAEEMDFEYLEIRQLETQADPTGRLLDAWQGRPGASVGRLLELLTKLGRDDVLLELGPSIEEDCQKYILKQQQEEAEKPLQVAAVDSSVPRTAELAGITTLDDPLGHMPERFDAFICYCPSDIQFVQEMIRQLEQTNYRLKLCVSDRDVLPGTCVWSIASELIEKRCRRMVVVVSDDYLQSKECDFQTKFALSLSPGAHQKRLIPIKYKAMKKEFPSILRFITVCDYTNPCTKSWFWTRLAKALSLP
Target sequence (Q9NR96 whole entry, looked up): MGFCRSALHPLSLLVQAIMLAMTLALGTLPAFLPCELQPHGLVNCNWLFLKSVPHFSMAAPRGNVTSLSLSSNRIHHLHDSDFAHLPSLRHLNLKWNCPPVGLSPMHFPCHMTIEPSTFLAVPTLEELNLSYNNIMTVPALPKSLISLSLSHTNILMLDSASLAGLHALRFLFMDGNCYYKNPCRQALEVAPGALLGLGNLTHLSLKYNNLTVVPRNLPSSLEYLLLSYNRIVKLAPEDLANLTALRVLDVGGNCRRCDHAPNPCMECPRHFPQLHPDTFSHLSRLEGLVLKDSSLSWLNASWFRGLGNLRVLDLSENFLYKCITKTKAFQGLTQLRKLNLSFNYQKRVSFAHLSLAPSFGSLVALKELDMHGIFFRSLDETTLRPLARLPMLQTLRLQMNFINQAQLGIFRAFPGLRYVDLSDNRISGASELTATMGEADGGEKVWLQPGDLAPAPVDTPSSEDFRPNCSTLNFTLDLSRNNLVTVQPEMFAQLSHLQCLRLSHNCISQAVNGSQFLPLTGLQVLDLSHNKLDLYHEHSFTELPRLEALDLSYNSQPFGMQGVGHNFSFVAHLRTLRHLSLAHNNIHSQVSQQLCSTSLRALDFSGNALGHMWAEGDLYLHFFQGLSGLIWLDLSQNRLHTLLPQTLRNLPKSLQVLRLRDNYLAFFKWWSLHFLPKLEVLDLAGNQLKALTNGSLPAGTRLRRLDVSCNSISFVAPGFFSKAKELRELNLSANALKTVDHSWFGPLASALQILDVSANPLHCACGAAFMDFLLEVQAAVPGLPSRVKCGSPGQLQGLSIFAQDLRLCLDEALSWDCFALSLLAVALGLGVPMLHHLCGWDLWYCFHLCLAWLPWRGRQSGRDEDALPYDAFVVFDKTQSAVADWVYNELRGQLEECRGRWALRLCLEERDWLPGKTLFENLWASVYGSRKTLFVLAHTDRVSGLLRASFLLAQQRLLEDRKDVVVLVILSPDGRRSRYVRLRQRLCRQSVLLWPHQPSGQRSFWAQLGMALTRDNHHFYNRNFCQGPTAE
TLR4 MyD88 comp – blocks binding of human TLR4 to MyD88 | AID 861 | O00206+Q99836 | inhibition, % at 8.4 µM | 200,000 tested, 0.18% active | HeLa CL3-4 TLR4/MyD88 BLA complementation, FRET ratio; in the data active = inhibition above about 25%;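 also: 0% = vehicle and 100% = reference inhibitor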
NOD2 RIPK2 PPI – blocks binding of human NOD2 to RIPK2 | O43353 | CHO BLA complementation NOD2-RIPK2, CCF4 ratio | inhibition, % at 4.98 µM | 360,000 tested, 0.38% active | AID 624267; in the data active = inhibition above about 21%;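 also: 0% = vehicle only and 100% = reference blocker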
HSF-1 act – increases HSF-1 driven luciferase reporter signal; NIH3T3-HGL HSF-1 luciferase reporter, MG132, 8 h; 100% = twice DMSO control signal; activation, % at 9 µM; 300,000 tested, 1.7% active;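 active = mean replicate activation of at least 50% with a set share of replicates each reaching 50%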;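 also: 0% = median of the neutral control wells and 100% = twice that signal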
Active calls of the source: *. Only some compounds are listed: those with a hit (about 2.4% of all), similar ones and a draw of the others.

Results for CCC(=O)NNC(=O)CSc1nnc(-c2ccccc2)c(-c2ccccc2)n1 ?
HSF1 inh: -73.9*; TLR9-MyD88 inh: 3.5; NOD2 RIPK2 PPI: -2.1; HSF-1 act: -78.5

Results for O=C(CSc1nnc(-c2ccncc2)o1)Nc1ccccc1Cl ?
HSF1 inh: 1.3; TLR9-MyD88 inh: 0.6; TLR4 MyD88 comp: 4.4; NOD2 RIPK2 PPI: -5.6; HSF-1 act: 6.5

Results for Cc1ccc(NC(=O)N2CCCc3ccccc32)cc1 ?
HSF1 inh: 5.5; TLR9-MyD88 inh: 0.9; TLR4 MyD88 comp: -9.2; NOD2 RIPK2 PPI: 3.4; HSF-1 act: 39.6

How did C#CCOc1c(Br)cc(/C=C2/C(=O)ON=C2C)cc1OCC do in these assays?
HSF1 inh: -29.8; TLR9-MyD88 inh: 4.9; NOD2 RIPK2 PPI: 9.2; HSF-1 act: -45.8

What do the screens show for `COc1cccc(C(=O)O/N=C(\N)c2ccc([N+](=O)[O-])cc2)c1`?
HSF1 inh: 27.6; TLR9-MyD88 inh: 2.2; TLR4 MyD88 comp: -4.6; NOD2 RIPK2 PPI: 8.0; HSF-1 act: 59.5*

Results for Cc1ccc2c(CN(C)Cc3cccc(Cl)c3)cc(=O)oc2c1C ?
HSF1 inh: 16.4; TLR9-MyD88 inh: 1.2; NOD2 RIPK2 PPI: 3.3; HSF-1 act: 18.1

What do the screens show for `O=C(CCCO)c1ccc2c(c1)OCCO2`?
HSF1 inh: -60.0*; TLR9-MyD88 inh: 3.6; TLR4 MyD88 comp: -3.1; NOD2 RIPK2 PPI: -4.5; HSF-1 act: -68.9

Results for COc1ccc(-c2cccc(-c3cc(=O)oc4cc(OC)cc(OC)c34)c2)cc1 ?
TLR9-MyD88 inh: 6.6; NOD2 RIPK2 PPI: 3.4

Results for CCc1nc2ccc(C(=O)NCCCN3CCCC3=O)cn2c1N(C=O)CC ?
NOD2 RIPK2 PPI: -11.0

Results for COc1ccc(/C=N/NC(=O)CN(C)S(=O)(=O)c2ccc(NC(C)=O)cc2)cc1 ?
HSF1 inh: -59.6*; TLR9-MyD88 inh: -8.9; TLR4 MyD88 comp: -7.6; NOD2 RIPK2 PPI: -9.4; HSF-1 act: -67.2

What do the screens show for `Cc1ccc(CNc2ccc(N3CCN(C)CC3=O)cc2)cc1`?
TLR9-MyD88 inh: 3.5; NOD2 RIPK2 PPI: -8.1

What do the screens show for `Cn1cc(Cl)c(C(=O)Nc2nc3ccc([N+](=O)[O-])cc3s2)n1`?
HSF1 inh: 12.1; TLR9-MyD88 inh: 5.0; TLR4 MyD88 comp: 5.0; NOD2 RIPK2 PPI: -11.8; HSF-1 act: 20.2

Results for Brc1ccc(/C=N/Nc2nc3ccccc3o2)cc1 ?
HSF1 inh: 20.4; TLR9-MyD88 inh: -2.9; NOD2 RIPK2 PPI: -5.6; HSF-1 act: 63.2*

Results for CSc1cccc(NC(=O)CN(C)S(=O)(=O)c2ccccc2)c1 ?
HSF1 inh: 21.3; TLR9-MyD88 inh: -2.0; TLR4 MyD88 comp: -10.7; NOD2 RIPK2 PPI: -2.5; HSF-1 act: 66.7*

How did Cc1cc(=O)n2ccccc2c1C#N do in these assays?
HSF1 inh: 1.3; TLR9-MyD88 inh: 7.1; TLR4 MyD88 comp: 10.6; NOD2 RIPK2 PPI: 3.4; HSF-1 act: -0.1

Results for CCC(Sc1nc(C)cc(C)n1)C(=O)NC1=NN=C(c2ccc(C)cc2)CS1 (centres undefined) ?
HSF1 inh: -73.9*; TLR9-MyD88 inh: -1.9; TLR4 MyD88 comp: 5.4; NOD2 RIPK2 PPI: 4.6; HSF-1 act: -71.5

Results for O=C(NC1CCN(c2ncccn2)CC1)c1c(F)cccc1F ?
HSF1 inh: -6.2; TLR9-MyD88 inh: -1.5; NOD2 RIPK2 PPI: -1.7; HSF-1 act: -3.3

What do the screens show for `c1ccc(Cc2c(C3CCCCC3)nc3c4ccccc4ccn23)cc1`?
NOD2 RIPK2 PPI: -21.0

Results for N=c1c(S(=O)(=O)c2ccc(Br)cc2)cc2c(=O)n3ccccc3nc2n1C1CCCC1 ?
HSF1 inh: 24.0; TLR9-MyD88 inh: -1.0; NOD2 RIPK2 PPI: -6.1; HSF-1 act: 54.7*

How did Cc1ccc(NC2=NCC(Cc3ccc(Br)cc3)S2)cc1 (centres undefined) do in these assays?
HSF1 inh: 8.2; TLR9-MyD88 inh: -0.8; TLR4 MyD88 comp: -10.6; NOD2 RIPK2 PPI: -7.5; HSF-1 act: 18.6

What do the screens show for `CC(C)C[C@H](NC(=O)Nc1ccc2c(c1)OCCO2)C(=O)O`?
HSF1 inh: -3.8; TLR9-MyD88 inh: 0.7; NOD2 RIPK2 PPI: 6.1; HSF-1 act: -13.4

What do the screens show for `Cc1nc2ccccc2c(=O)n1NC(=O)c1cccc(Cl)c1`?
HSF1 inh: 6.0; TLR9-MyD88 inh: -5.7; NOD2 RIPK2 PPI: -9.5; HSF-1 act: 31.4
